# Assay outcomes deposited in PubChem BioAssay by several laboratories.
# aSyn UTR inh: 5' untranslated region of α-synuclein, MLPCN primary screen; alpha-synuclein 5'UTR reporter, inhibitor activity; inhibition, % (tested at 7.5 µM); actives 0.82% (n = 300,000); in the data active = inhibition above about 60%;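 note: H4 neuroglioblastoma cells stably carrying SNCA 5'UTR luciferase fusion; 0% = DMSO wells and 100% = positive control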
# Wee1 stabilizer: blocks degradation of human Wee1 kinase; reporter increase, % at 5 µM; HeLa Luc-Wee1K328M stability, luciferase luminescence; 100% = proteasome inhibitor MG132 effect; actives 1.2% (n = 220,000);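 active = activation above the mean of all tested compounds plus 3 SD, set per screening run, cut at about 8.8% in these data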;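 note: cells exposed to compound for 20 h before luminescence read; 0% = DMSO alone and 100% = MG132 at 30 µM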
# Target sequence (P30291 whole entry K328M): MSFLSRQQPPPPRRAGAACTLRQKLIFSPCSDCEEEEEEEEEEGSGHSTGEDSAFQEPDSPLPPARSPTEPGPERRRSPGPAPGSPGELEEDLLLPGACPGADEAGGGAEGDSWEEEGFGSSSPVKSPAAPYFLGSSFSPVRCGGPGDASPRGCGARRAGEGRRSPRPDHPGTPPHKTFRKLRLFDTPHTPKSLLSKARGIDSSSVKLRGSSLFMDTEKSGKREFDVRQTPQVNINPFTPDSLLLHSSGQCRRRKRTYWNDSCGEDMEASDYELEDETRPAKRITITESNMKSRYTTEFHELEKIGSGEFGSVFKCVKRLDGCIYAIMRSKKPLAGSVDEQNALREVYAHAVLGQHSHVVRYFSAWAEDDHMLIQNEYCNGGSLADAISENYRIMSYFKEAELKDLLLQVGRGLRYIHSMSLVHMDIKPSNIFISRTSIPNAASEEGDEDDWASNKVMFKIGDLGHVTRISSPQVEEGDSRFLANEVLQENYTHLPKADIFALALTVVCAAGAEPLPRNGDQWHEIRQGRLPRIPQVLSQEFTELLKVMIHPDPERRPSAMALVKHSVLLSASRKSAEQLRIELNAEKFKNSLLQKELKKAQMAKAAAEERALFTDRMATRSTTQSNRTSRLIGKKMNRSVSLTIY
# KLF5 inh: inhibitors of KLF5 expression; DLD-1 KLF5 promoter-luciferase reporter, luminescence; inhibition, % at 5 µM; actives 0.23% (n = 290,000);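 active = inhibition above a per-plate limit of that plate's mean compound inhibition plus 3 SD, cut at about 60% in these data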;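 note: 0% = DMSO wells and 100% = LY294002 at 200 µM; higher means less KLF5 promoter-driven luciferase light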
# Platelet DG rel: modulates dense granule release in human platelets; human platelet-rich plasma, SFLLRN dense granule ATP release, luminescence; inhibition, %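 (compounds screened at 7.5 µM in platelet-rich plasma)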; actives 0.22% (n = 300,000);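 active = mean replicate score, as percent of positive control, at or above 50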
# HIF activator: HIF pathway transcriptional activation | activation, % at 7.5 µM (by protocol) | U2OS HRE-luciferase reporter, luminescence; normalized: DMSO 0%, desferrioxamine 100% | actives 0.32% (n = 300,000) | AID 1910;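 active = mean activation of at least 10% of the iron chelator positive control signal, with at least half of replicates also reaching 10%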
# Starred values were filed as active, the others as inactive; / = no result shown. In the library only some 2.1% were active in any assay of this set; here they are far more common.
SMILES,aSyn UTR inh,Wee1 stabilizer,KLF5 inh,Platelet DG rel,HIF activator
CC1CC(C)CN(C(=O)C2CCCN(S(=O)(=O)c3cnc[nH]3)C2)C1 (centres undefined),4,-3,3,2,-1
N/C(=N\N=C\c1cccc(O)c1)c1nonc1N,-106,-2,-123,70*,0
CC/C(=N/NC(=O)c1ccc2c(c1)OCO2)c1ccccc1O,33,/,/,3,4
Nc1nonc1C(=O)N/N=C\c1cc2c(cc1Cl)OCO2,/,/,-11,/,/
CCCN1CCN(C(=O)C2CCN(S(=O)(=O)c3c(C)noc3/C=C/c3ccc(C)cc3)CC2)CC1,2,/,-6,-23,-1
CC(c1ccco1)N(C(=O)c1cccc(S(=O)(=O)N(C)C)c1)c1ccccn1 (centres undefined),13,/,13,4,0
Cc1ccc(-c2nn(CC(=O)NCc3cc(-c4nn(C)c(=O)c5ccccc45)ccc3C)c(=O)c3ccccc23)cc1,114*,3,-12,-3,3
CC1CCCCC12NC(=O)N(CC(=O)c1ccc(Cl)s1)C2=O (centres undefined),-1,/,-16,-7,0
O=C(OCCCOC(=O)c1ccccc1O)c1ccccc1O,-14,/,-20,-6,0
O=C1NCC2=C1C(c1ccc(Br)cc1)Nc1ccccc1N2 (centres undefined),-55,9.6*,-26,1,3
CCCc1nc2oc3ccccc3c(=O)c2c(=O)n1-c1ccc(C)cc1,-84,10.0*,-63,-8,5
O=C(c1cc([N+](=O)[O-])ccc1Cl)N1CCc2ccccc21,23,/,-19,-7,2
O=C(O)c1ccc2c3c(ncnc13)-c1ccccc1C2=O,107*,-1,-3,-1,0
CCOC(=O)N1CCN(c2ccc(Cl)c(Cl)c2)CC1,-3,-3,-13,6,107*
CCC1=[N+](CC(=O)c2ccc(Br)cc2)CCn2c(C)ccc21,-59,11*,4,17,3
Cn1c(=O)oc2cc(S(=O)(=O)NC3CCCCC3)ccc21,10,/,2,19,0
COc1ccc(N2CCc3c(C)nc4c(OC)cccc4c32)cc1,89*,5,57,-14,0
Cc1ccc(-c2cc(C(=O)N/N=C/c3c(C)nn(-c4ccccc4)c3C)[nH]n2)cc1,66*,2,-7,12,1
CCCCN(C(=O)CSCC(=O)Nc1ccc(C)cc1)c1c(N)n(CCCC)c(=O)[nH]c1=O,8,/,/,-2,-1
Cc1ccc(NC2=C(Cl)C(=O)OC2OC(C)C)c(C)c1 (centres undefined),69*,-1,-22,26,0
CN1C(=O)c2c(sc3c2CCCC3)NC1c1ccccc1O (centres undefined),-38,2,-44,2,1
Cc1ccc(CSc2nnc(CNc3ccc(F)cc3)o2)cc1,6,9.6*,-36,-1,-1
Clc1ccc2nc(-c3ccc4c(c3)OCO4)cn2c1,57,-1,15,7,-5
O=C(c1cc([N+](=O)[O-])ccc1N1CCOCC1)N1CCOCC1,-12,0,-18,-1,0
COc1cc(NC(=O)CCS(=O)(=O)c2ccc3nc(C)sc3c2)cc(OC)c1OC,-6,/,-19,-3,0
SMILES,aSyn UTR inh,Wee1 stabilizer,KLF5 inh,Platelet DG rel,HIF activator
Cc1cccc(N(C)S(=O)(=O)c2csc(C(N)=O)c2)c1,9,/,4,-2,-14
COc1cc(OC)cc(C(=O)NN(CCC#N)C2=NS(=O)(=O)c3ccccc32)c1,14,/,-8,1,0
Cc1ccc(C)c(CNS(=O)(=O)c2ccc3c(c2)C(C)(C)C(=O)N3C)c1,5,/,-3,0,12*
COc1ccc(-c2csc(NC(=S)NC(=O)/C=C/c3ccco3)n2)cc1OC,63*,-3,-14,1,0
Cn1c(=O)oc2cc(S(=O)(=O)NC3CCN(Cc4ccccc4)CC3)ccc21,27,-2,-3,52*,0
CCC(C)NC(=O)c1cc2c(=O)n(CC)c3ccccc3c2s1 (centres undefined),-31,/,-35,1,-2
O=S(=O)(NCc1ccccc1)c1ccc(-c2cnc(C3CC3)o2)cc1,8,/,-20,9,0
CCOC(=O)C1=NN(C(=O)c2ccccc2)C(O)(c2ccc(C)cc2)C1 (centres undefined),8,15*,-9,1,0
CCOC(=O)CN1C(=O)S/C(=C/c2cccc([N+](=O)[O-])c2O)C1=O,-5,10*,-32,10,0
Cc1cccc(-n2ncc3c(N(C)C4CCCCC4)ncnc32)c1,66*,/,/,21,-2
COCCCN1C(=O)C(=O)/C(=C(/O)c2ccc(S(=O)(=O)N3CCOCC3)cc2)C1c1cccc(Cl)c1 (centres undefined),12,/,-15,20,0
Cc1ccccc1-n1c(=O)n(Cc2ccc(C(=O)O)cc2)c(=O)c2[nH]cnc21,7,/,-35,1,37*
O=C(CN1CCN(Cc2ccccc2)CC1)Nc1ccc(N2CCOCC2)cc1,28,-1,8,-4,0
CCP(=O)(c1cccc([N+](=O)[O-])c1)c1cccc([N+](=O)[O-])c1,-5,5,-11,-3,-1
COc1ccc(Cl)cc1S(=O)(=O)N1CCN=C1c1ccccc1,6,/,-14,-5,-3
COc1ccc(-c2cc(=O)oc3cc(OCC(=O)NCC4CCC(C(=O)O)CC4)ccc23)cc1 (centres undefined),20,/,-21,-3,0
O=[N+]([O-])c1cccc(P(=O)(O)c2cccc([N+](=O)[O-])c2)c1,-13,25*,-21,-4,-1
O=[N+]([O-])c1ccccc1/C=N/Nc1nccnc1Cl,-184,4,-22,6,2
Brc1csc(/C=N/Nc2nc3ccccc3s2)c1,-275,8.9*,-16,6,4
Cc1ccc(C(=O)c2cc([N+](=O)[O-])ccc2N2CCCCC2)c(C)c1,69*,1,37,18,1
O=[N+]([O-])/C(C(Cl)=C(Cl)Cl)=C(/NC1CC1)Sc1ccccc1,-8,0,5,-1,0
COc1ccc(N2CCN(C3CCCN(Cc4cccc(C(C)=O)c4)C3)CC2)cc1 (centres undefined),-7,/,-1,1,2
CC(OC(=O)CCCN=C1NS(=O)(=O)c2ccccc21)C(=O)Nc1ccccc1[N+](=O)[O-] (centres undefined),-1,/,/,0,-1
O=[N+]([O-])c1cccn2cc(-c3ccc(Br)cc3)nc12,-315,9.8*,-193,-6,2
NC(=O)COC(=O)c1ccc2noc(-c3ccccc3)c2c1,-57,/,-145,-8,-20
CCC/C(=N/NC(=O)c1cccc(Cl)c1)c1ccccc1,-47,1,-26,-6,10*
N/C(=N\N=C\c1ccc(O)c(O)c1)c1nonc1N,-130,-1,-105,105*,3
COCCN(C(=O)COC(=O)CCOc1ccccc1)c1c(N)n(Cc2ccccc2)c(=O)[nH]c1=O,-2,/,/,0,0
CC(C)(C)c1nnc(N/N=C/c2ccccc2O)n(N)c1=O,110*,8,19,15,0
COc1ccc(NC(=O)C(=O)NCC2CCCN2S(=O)(=O)c2ccc(C)cc2)cc1 (centres undefined),91*,/,/,-13,1
